Structures are written as SMILES. Records with an inconclusive call do not appear. Active and inactive are the calls of the source. Unless noted, the call rests on the fitted dose curve.

Vitamin D3 receptor (Homo sapiens), sequence (P11473 whole entry, looked up): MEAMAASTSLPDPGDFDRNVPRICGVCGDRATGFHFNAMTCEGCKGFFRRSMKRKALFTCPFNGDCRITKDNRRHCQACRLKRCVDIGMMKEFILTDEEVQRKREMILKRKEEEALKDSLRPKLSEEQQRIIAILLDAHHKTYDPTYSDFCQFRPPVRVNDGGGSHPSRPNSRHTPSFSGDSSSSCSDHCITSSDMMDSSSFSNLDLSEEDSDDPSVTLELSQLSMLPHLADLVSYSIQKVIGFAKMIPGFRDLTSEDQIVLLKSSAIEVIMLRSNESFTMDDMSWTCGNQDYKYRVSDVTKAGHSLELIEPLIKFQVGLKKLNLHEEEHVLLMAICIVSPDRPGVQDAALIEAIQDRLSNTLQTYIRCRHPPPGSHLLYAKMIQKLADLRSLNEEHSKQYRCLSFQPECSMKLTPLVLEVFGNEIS

The target in one assay is Vitamin D3 receptor (Homo sapiens) (UniProt P11473). Nature of the assay: qHTS assay to identify small molecule agonists of the vitamin D receptor (VDR) signaling pathway (AID 743222). As to conditions: HEK293T VDR-UAS-bla, beta-lactamase FRET ratio, 16 h; series mostly up to 63.5 µM. The method, boiled down:
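VDR-bla cells were seeded, left 4 h, treated with compounds in DMSO for 16 h, incubated 2 h at RT with B/G FRET substrate, and read for fluorescence.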
A general note: In qHTS, concentration-response curves come from the screen itself.
On to `CCN1CC(CCN2CCOCC2)C(c2ccccc2)(c2ccccc2)C1=O` (stereo not drawn), for which the result was inactive. Turning to `OCCN1CCN(CCO)CC1`, the result was inactive. On to `O=Cc1ccc(F)c(Br)c1`, for which the outcome was inactive. Still for that read-out and setting: to `CC(C)C(=O)OCC(C)(C)C(O)C(C)C` (stereo not drawn) belongs “inactive”. With `C[C@@H]1CN(c2c(F)c(N)c3c(=O)c(C(=O)O)cn(C4CC4)c3c2F)C[C@H](C)N1`, the result was inactive. As for `CCCCCCCCCC#N`, the result was inactive. On to `Cc1ccc(C)c(N)c1`, for which the outcome was inactive. For `O=C1CCCc2ccccc21`, the outcome was inactive. In the case of `Cc1cn([C@@H]2O[C@H](CO)[C@@H](O)[C@@H]2F)c(=O)[nH]c1=O`, the result was inactive.

Turning to `O=C(O)C(=O)Cc1c[nH]c2ccccc12`, the result was inactive.

In the case of `CC/C=C\CCOC(=O)CCCCC`, the outcome was inactive. Same read-out and setting: to `COc1ccccc1N1CCN(CCCNc2cc(=O)n(C)c(=O)n2C)CC1` belongs “inactive”; to `CN(C)CCOc1ccccc1Cc1ccccc1`, “inactive”; to `CN(C)Cc1ccccc1`, “inactive”. The same measure, in the same setting: then `CC(Oc1c(Cl)cccc1Cl)C1=NCCN1` (stereo not drawn), with “inactive”; and `O=C(O)CN(CCN(CC(=O)O)CC(=O)O)CCN(CC(=O)O)CC(=O)O`, with “inactive”; and `O=C(CCCl)NCc1ccccc1`, with “inactive”. As to `NC/C=C/C(=O)O`, the outcome was inactive. For `Nc1cccc(S(=O)(=O)O)c1`, the outcome was inactive. With `CN1CCC[C@@H]1Cc1c[nH]c2ccc(CCS(=O)(=O)c3ccccc3)cc12`, the outcome was inactive. Same read-out and setting: to `CCOC(=O)c1cc(=O)c2c(OCC(COc3cccc4oc(C(=O)OCC)cc(=O)c34)OC(=O)[C@@H](N)CCCCN)cccc2o1` belongs “inactive”; to `CC(C)=CCC[C@](C)(O)[C@@H]1CC=C(C)CC1`, “inactive”. Take `O=C(C(Cl)Cl)N1CCOC12CCCCC2`: the result was inactive. `C[C@]12CCC(=O)C=C1CC[C@@H]1[C@@H]2CC[C@@]2(C)[C@H]1CC[C@]2(O)C(=O)CO`: the result was inactive.

A further assay has the same target. The assay can be described thus: qHTS assay to identify small molecule antagonists of the vitamin D receptor (VDR) signaling pathway (AID 743223; active means well fitted inhibition curve with a large enough effect in the signal ratio in the repeat runs, not every such curve was filed as active; the % refers to the signal ratio). The note with it: VDR-UAS-bla HEK293T, beta-lactamase FRET ratio, 16 h; series mostly up to 61 µM. A digest of the protocol:
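Reporter line VDR-bla; stimulus 1alpha,25-(OH)2 vitamin D3, 3 nM final; compound co-addition, 16 h 37C/5% CO2; LiveBLAzer B/G substrate 2 h RT; fluorescence intensity.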
As to `O=S(=O)(O)C(F)(F)F`, the outcome was inactive.

For `CC(C)(C)c1cccc(O)c1`, the result was inactive. The same measure, in the same setting: to `OCCN1CCN(CCO)CC1` belongs “inactive”. With `CCc1cc(Cl)c(OC)c(C(=O)NC[C@@H]2CCCN2CC)c1O`, the outcome was inactive. On the same count and under the same terms, to `CC(C)C1=CC2=CC[C@@H]3[C@](C)(CCC[C@@]3(C)C(=O)O)[C@H]2CC1` belongs “inactive”; to `CC(C)C(=O)OCC(C)(C)C(O)C(C)C` (stereo not drawn), “inactive”; to `C[C@@H]1CN(c2c(F)c(N)c3c(=O)c(C(=O)O)cn(C4CC4)c3c2F)C[C@H](C)N1`, “inactive”.

As to `COC(=O)N[C@H](C(=O)N[C@@H](Cc1ccccc1)[C@@H](O)CN(Cc1ccc(-c2ccccn2)cc1)NC(=O)[C@@H](NC(=O)OC)C(C)(C)C)C(C)(C)C`, the outcome was inactive.

As to `O=C1CCCc2ccccc21`, the result was inactive. Still for that read-out and setting: then `O=CCCc1ccccc1`, with “inactive”; and `CCCCN1C[C@H](O)[C@@H](O)[C@H](O)[C@H]1CO`, with “inactive”; and `COc1ccccc1N1CCN(CCCNc2cc(=O)n(C)c(=O)n2C)CC1`, with “inactive”. `CN(C)CCOc1ccccc1Cc1ccccc1`: the result was inactive. As to `CN(C)Cc1ccccc1`, the outcome was inactive.

In the case of `CC(Oc1c(Cl)cccc1Cl)C1=NCCN1` (stereo not drawn), the outcome was inactive. Take `Cc1ccc([N+](=O)[O-])c(N)c1`: the result was inactive. As for `O=C(CCCl)NCc1ccccc1`, the outcome was inactive. On the same count and under the same terms, then `NC/C=C/C(=O)O`, with “inactive”; and `CN1CCC[C@@H]1Cc1c[nH]c2ccc(CCS(=O)(=O)c3ccccc3)cc12`, with “inactive”. On the same count and under the same terms, to `CC(C)OC(C)C` belongs “inactive”. Regarding `CCOC(=O)c1cc(=O)c2c(OCC(COc3cccc4oc(C(=O)OCC)cc(=O)c34)OC(=O)[C@@H](N)CCCCN)cccc2o1`, the result was inactive.

For `O=C(C(Cl)Cl)N1CCOC12CCCCC2`, the result was inactive. Same read-out and setting: then `C[C@]12CCC(=O)C=C1CC[C@@H]1[C@@H]2CC[C@@]2(C)[C@H]1CC[C@]2(O)C(=O)CO`, with “inactive”. As for `CC(C)Nc1nc(N)nc(Cl)n1`, the result was inactive.

For the origin of these results see PubChem BioAssay (Tox21).
